Reference: PubChem BioAssay
Unmarked numbers belong to inactive results. For some assays here: Results with a measured potency or affinity are listed apart. Calls of active or inactive are those of the source. Unless noted, the rule behind the calls is not given here.

How the values were obtained:
[1] = antimalarial activity against Dd2 strain (AID 2302;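 active = growth inhibition above 50% at the single 2 µM test dose, taken to imply half-maximal potency below 2 µM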;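 note: 0% = DMSO untreated growth and 100% = chloroquine plus artemisinin killed control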); conditions: P. falciparum Dd2 in RBCs, LDH growth readout, 72 h; at 2 µM; hits give high values
[2] = HepG2 cytotoxicity, primary screen, cytotoxicity control for P. falciparum antimalarial project, cell-based, ATP luminescence (AID 2303;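 active = inhibition above 50%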;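 note: 0% = DMSO wells and 100% = digitonin-killed cells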); conditions: HepG2 viability, 24-48 h, at 10 µM, hits give high values
[3] = molecular target: L-lactate dehydrogenase (Plasmodium falciparum (isolate CDC / Honduras)) (UniProt Q27743); experiment: PfLDH activity inhibition – cell lysate, 3D7 strain, counter-screen for P. falciparum growth inhibition project (AID 2304);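 note: 0% = vehicle and 100% = reference inhibitor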; conditions: P. falciparum 3D7 crude extract, LDH APAD/NBT absorbance; at 2 µM; hits give high values
Chain of L-lactate dehydrogenase (Plasmodium falciparum (isolate CDC / Honduras)) (Q27743 whole entry, looked up): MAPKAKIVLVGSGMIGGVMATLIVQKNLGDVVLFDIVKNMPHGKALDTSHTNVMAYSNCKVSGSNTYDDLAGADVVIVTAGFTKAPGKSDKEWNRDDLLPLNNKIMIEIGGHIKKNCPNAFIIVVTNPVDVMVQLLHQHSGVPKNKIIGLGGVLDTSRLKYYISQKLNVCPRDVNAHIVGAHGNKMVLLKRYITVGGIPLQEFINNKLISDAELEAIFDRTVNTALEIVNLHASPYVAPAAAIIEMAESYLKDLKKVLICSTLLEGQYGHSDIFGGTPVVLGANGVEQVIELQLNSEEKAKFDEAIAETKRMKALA

[4] = inhibition of 3D7 malaria parasite growth – strain 3D7 (AID 2306);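 note: 0% = DMSO wells and 100% = chloroquine plus artemisinin control wells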; conditions: P. falciparum 3D7 erythrocytic growth, LDH absorbance, 72 h; at 2 µM; hits give high values
[5] = molecular target: Calcium-dependent protein kinase 1 (Plasmodium falciparum (isolate 3D7)) (UniProt P62344); experiment: PfCDPK1 kinase inhibitors, biochemical, TCAMS library (AID 1159585; cut-off not given, nearly all actives have IC50 up to about 0.98 µM;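 note: inhibitors leave more ATP so luminescence rises with inhibition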); conditions: recombinant PfCDPK1, Kinase-Glo ATP depletion luminescence
Chain of Calcium-dependent protein kinase 1 (Plasmodium falciparum (isolate 3D7)) (P62344 whole entry, looked up): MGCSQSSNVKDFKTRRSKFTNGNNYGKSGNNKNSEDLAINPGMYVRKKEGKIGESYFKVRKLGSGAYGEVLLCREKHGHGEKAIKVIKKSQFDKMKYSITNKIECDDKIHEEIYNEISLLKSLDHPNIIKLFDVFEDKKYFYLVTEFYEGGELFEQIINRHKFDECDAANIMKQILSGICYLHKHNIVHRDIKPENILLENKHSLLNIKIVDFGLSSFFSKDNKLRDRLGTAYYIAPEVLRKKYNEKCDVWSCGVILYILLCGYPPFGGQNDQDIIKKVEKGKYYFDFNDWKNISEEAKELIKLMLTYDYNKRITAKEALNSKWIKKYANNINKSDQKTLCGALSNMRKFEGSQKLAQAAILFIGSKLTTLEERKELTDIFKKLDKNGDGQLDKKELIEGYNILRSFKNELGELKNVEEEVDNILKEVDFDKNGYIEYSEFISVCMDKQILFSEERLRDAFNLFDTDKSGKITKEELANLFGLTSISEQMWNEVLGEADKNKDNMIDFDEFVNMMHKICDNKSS

[6] = molecular target: Plasmodium falciparum protein kinase 6 (PK6, PF3D7_1337100) (UniProt Q8IDW1); experiment: PfPK6 kinase inhibitors, biochemical, TCAMS library (AID 1159586); conditions: recombinant PfPK6, Kinase-Glo ATP depletion luminescence
Chain of Plasmodium falciparum protein kinase 6 (PK6, PF3D7_1337100) (Q8IDW1 1-305): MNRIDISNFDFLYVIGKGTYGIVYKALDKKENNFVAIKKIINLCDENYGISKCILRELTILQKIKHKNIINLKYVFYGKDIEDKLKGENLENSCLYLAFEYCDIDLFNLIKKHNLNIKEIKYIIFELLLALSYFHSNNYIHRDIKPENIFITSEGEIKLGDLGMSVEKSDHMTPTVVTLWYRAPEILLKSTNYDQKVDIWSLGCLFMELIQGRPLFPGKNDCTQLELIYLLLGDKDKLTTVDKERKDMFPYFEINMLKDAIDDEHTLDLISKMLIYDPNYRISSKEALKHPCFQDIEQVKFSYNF

[7] = molecular target: Protein kinase 7 (PK7), Plasmodium falciparum 3D7 (PF3D7_0213400) (UniProt Q7YTF7); experiment: inhibition of Plasmodium PK7 catalytic activity – biochemical, TCAMS antimalarial set, Kinase-Glo luminescence (AID 1159587); conditions: recombinant PfPK7, Kinase-Glo ATP depletion luminescence
Chain of Protein kinase 7 (PK7), Plasmodium falciparum 3D7 (PF3D7_0213400) (Q7YTF7 1-343): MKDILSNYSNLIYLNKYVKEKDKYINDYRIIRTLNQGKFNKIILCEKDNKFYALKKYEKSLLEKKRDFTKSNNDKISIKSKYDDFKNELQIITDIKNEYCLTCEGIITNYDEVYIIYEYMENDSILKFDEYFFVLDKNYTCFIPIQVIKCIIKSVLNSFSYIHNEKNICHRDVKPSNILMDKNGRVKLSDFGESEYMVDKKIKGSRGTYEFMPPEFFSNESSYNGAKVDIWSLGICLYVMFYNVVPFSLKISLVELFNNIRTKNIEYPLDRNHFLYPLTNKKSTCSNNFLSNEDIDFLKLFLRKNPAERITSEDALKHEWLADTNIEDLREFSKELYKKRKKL

[8] = molecular target: Calcium-dependent protein kinase 4 (Plasmodium falciparum (isolate 3D7)) (UniProt Q8IBS5); experiment: PfCDPK4 kinase inhibitors, biochemical, TCAMS library (AID 1159588; cut-off not given, nearly all actives have IC50 up to about 0.91 µM); conditions: recombinant PfCDPK4, Kinase-Glo ATP depletion luminescence
Chain of Calcium-dependent protein kinase 4 (Plasmodium falciparum (isolate 3D7)) (Q8IBS5 whole entry, looked up): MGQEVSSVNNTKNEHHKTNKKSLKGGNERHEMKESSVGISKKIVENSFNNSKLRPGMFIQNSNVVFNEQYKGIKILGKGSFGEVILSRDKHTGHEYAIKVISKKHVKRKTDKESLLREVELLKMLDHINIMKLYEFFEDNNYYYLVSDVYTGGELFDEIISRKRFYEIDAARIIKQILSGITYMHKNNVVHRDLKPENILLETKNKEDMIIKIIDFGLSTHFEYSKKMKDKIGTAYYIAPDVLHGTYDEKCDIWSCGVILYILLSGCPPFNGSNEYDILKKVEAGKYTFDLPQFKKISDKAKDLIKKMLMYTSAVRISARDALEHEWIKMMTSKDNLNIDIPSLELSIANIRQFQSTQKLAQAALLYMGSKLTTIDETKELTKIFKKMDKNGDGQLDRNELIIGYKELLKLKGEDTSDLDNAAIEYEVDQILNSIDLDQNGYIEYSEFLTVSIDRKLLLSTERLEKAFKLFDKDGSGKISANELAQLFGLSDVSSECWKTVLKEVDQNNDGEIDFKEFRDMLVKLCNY

SMILES	growth inhibition [1]	inhibition [2]	inhibition [3] [%]	growth inhibition [4]	outcome [5]	outcome [6]	outcome [7]	outcome [8]
COc1ccc(CCN(C)CCOc2ccc(NC(=O)COc3ccc4sc5ccccc5c(=O)c4c3)cc2)cc1OC	91% (active)	99% (active)	-1	100% (active)	inactive	inactive	inactive	inactive
CCN(CC)CCNc1ccc(Nc2ccnc3cc4ccccc4cc23)cc1	99% (active)	36%	-8	102% (active)	inactive	inactive	inactive	inactive
C=C[C@]1(C)C[C@@H](OC(=O)c2n[nH]c3ccccc3c2=O)[C@]2(C)[C@H](C)CC[C@]3(CCC(=O)[C@H]32)[C@@H](C)[C@@H]1O	84% (active)	-6%	0	96% (active)	inactive	inactive	inactive	inactive
O=C(Nc1ccc(C(=O)Oc2ccc(-c3ccccc3)cc2)cc1)N[C@@H](Cc1ccc(O)cc1)C(=O)NC1CCN(Cc2ccc(O)cc2)C1 (stereo not given in full)	60% (active)	-7%	0	94% (active)	inactive	inactive	inactive	inactive
CC1(C)N=C(N)N=C(N)N1OCCSc1ccccc1	95% (active)	68% (active)	3	95% (active)	inactive	inactive	inactive	inactive
CN(C)CC(=O)Nc1ccc(Nc2nccc(NCC(O)c3ccccc3)n2)cc1 (stereo not given)	2%	-2%	-4	95% (active)	inactive	inactive	inactive	inactive
COc1ccc(OCCCON)cc1	-3%	3%	-1	98% (active)	inactive	inactive	inactive	inactive
CS(=O)(=O)CCNCc1ccc(-c2ccc3c(Nc4ccc(F)cc4Cl)ccnc3c2)o1	98% (active)	29%	0	100% (active)	inactive	inactive	inactive	inactive
CCCN1CC[C@@H](CCCc2ccnc3ccc(O)cc23)[C@@H](CC)C1	14%	10%	-2	93% (active)	inactive	inactive	inactive	inactive
O=C(NC1CCN(CCN2CCC(c3ccccc3C(F)(F)F)CC2)CC1)c1ccc(-c2ccc(Cl)cc2)cc1	68% (active)	39%	4	101% (active)	inactive	inactive	inactive	inactive
COc1ccc(-c2nc(NC(=O)Cc3coc4cc(OC)ccc34)sc2C)cc1	77% (active)	9%	-2	100% (active)	inactive	inactive	inactive	inactive
COc1ccccc1CCNc1nc(C)cc(N[C@@H](Cc2ccccc2)C(=O)NCCCOC(C)C)n1	32%	10%	-1	99% (active)	inactive	inactive	inactive	inactive
Oc1ccc2ccccc2c1CNC1CCCCCC1	33%	9%	5	83% (active)	inactive	inactive	inactive	inactive
CC(CN1CCN(C)CC1)C(=O)Nc1cccc(-c2ccc(-c3nc4ccc(F)cc4[nH]3)cc2)c1 (stereo not given)	98% (active)	10%	1	101% (active)	inactive	inactive	inactive	inactive
CS(=O)(=O)N(c1ccc(F)cc1)c1cc(C(=O)N[C@@H](Cc2ccccc2)[C@H](O)CNCc2cccc(C(F)(F)F)c2)cc(N2CCCC2=O)c1	65% (active)	-4%	-1	91% (active)	inactive	inactive	inactive	inactive
O=C(Nc1ccc(Cl)cc1F)NC1CCN(CCCCCNC(=O)[C@@H]2C[C@H]2c2ccc(Cl)c(Cl)c2)CC1	27%	46%	-5	101% (active)	inactive	inactive	inactive	inactive
CCNc1cc(C(=O)N[C@@H](Cc2ccccc2)[C@H](O)CNC2CCC(C)(C)CC2)cc(N2CCCCS2(=O)=O)c1	71% (active)	1%	3	98% (active)	inactive	inactive	inactive	inactive
CCN(CC)CCn1c(=N)n(CC(O)c2ccc(Cl)c(Cl)c2)c2ccccc21 (stereo not given)	88% (active)	35%	6	99% (active)	inactive	inactive	inactive	inactive
O=C(/C=C/c1ccc(Cl)c(Cl)c1)NCCCCCN1CCC(NC(=O)c2cccc(Cl)c2)CC1	23%	12%	-6	98% (active)	inactive	inactive	inactive	inactive
COc1cccc(-c2cc(-c3ccc(NC(=O)c4ccccc4)cc3)c3c(N)ncnc3n2)c1	98% (active)	-4%	0	99% (active)	inactive	inactive	inactive	inactive

SMILES	growth inhibition [1]	inhibition [2]	inhibition [3] [%]	growth inhibition [4]	outcome [5]	outcome [6]	outcome [7]	outcome [8]
CCN1CCc2nc3ccccc3c(C(=O)Nc3ccc(C#N)cc3)c2C1	72% (active)	24%	-1	99% (active)	inactive	inactive	inactive	inactive
FC(F)(F)c1cccc(Nc2nc3nonc3nc2NC2C3CC4CC(C3)CC2C4)c1 (stereo not given)	100% (active)	72% (active)	-2	103% (active)	inactive	inactive	inactive	inactive
CC(C)CNC(=O)c1ccnc(-c2ccc(CNC3Cc4ccccc4C3)cc2)c1	29%	25%	-5	99% (active)	inactive	inactive	inactive	inactive
CCCCCC(NCCCC)c1ccc(OCCOc2ccc(C(CCCCC)NCCCC)cc2)cc1 (stereo not given)	96% (active)	99% (active)	-2	88% (active)	inactive	inactive	inactive	inactive
CC1(C)CCC(C)(C)c2c1ccc(C1CCN(CCCCNC(=O)c3ccc(-c4ccc(Cl)cc4)cc3)CC1)c2O	72% (active)	100% (active)	-2	102% (active)	inactive	inactive	inactive	inactive
Cc1noc(-c2ccccc2)c1CN1CCCC2(CC(C(=O)NCc3cccc(F)c3F)=NO2)C1 (stereo not given)	28%	-1%	-1	85% (active)	inactive	inactive	inactive	inactive
CC1CN(c2ccc(NC(=O)c3ccsc3)cc2C(=O)N2CCN(Cc3ccc(C(C)(C)C)cc3)CC2)CC(C)O1 (stereo not given)	80% (active)	12%	7	90% (active)	inactive	inactive	inactive	inactive
CC(C)(C)c1ccc(CNC(=O)/C=C/c2ccc(CNC3CCNCC3)cc2)cc1	21%	6%	1	96% (active)	inactive	inactive	inactive	inactive
O=C(Nc1ccc(Cl)cc1)N[C@H]1CCN(CCCCCNC(=O)[C@@H]2C[C@H]2c2ccc(Cl)c(Cl)c2)C1	1%	24%	1	96% (active)	inactive	inactive	inactive	inactive
COc1ccc(CNCc2ccc(-c3ccc(-c4nc5ccccc5[nH]4)cc3)cc2)cc1	89% (active)	63% (active)	-4	103% (active)	inactive	inactive	inactive	inactive
O=C(NCCCCN1CCN(c2cccc(Cl)c2Cl)CC1)c1ccc2c(c1)CCN(C1CCC1)CC2	31%	97% (active)	3	95% (active)	inactive	inactive	inactive	inactive
Cc1nc(N=C(N)N)nc2ccc(C(C)(C)C)cc12	91% (active)	4%	-1	96% (active)	inactive	inactive	inactive	inactive
CCN(CC)S(=O)(=O)c1cc(-c2ccc(=O)n(CC(=O)c3ccc(C)cc3)n2)ccc1C	66% (active)	6%	-3	86% (active)	inactive	inactive	inactive	inactive
O=C(Cc1ccc(F)cc1)NC1CCN(c2ccnc3cc(Cl)ccc23)C1 (stereo not given)	85% (active)	-1%	1	99% (active)	inactive	inactive	inactive	inactive
COc1cccc(C(=O)NCc2cccs2)c1OCc1ccccc1	-1%	-12%	5	96% (active)	inactive	inactive	inactive	inactive
NCc1ccc(CNCc2ccc(-c3ccc(-c4nc5ccc(C(F)(F)F)cc5[nH]4)s3)cc2)cc1	92% (active)	34%	-2	95% (active)	inactive	inactive	inactive	inactive
O=C(NCCCCN1CCC(O)(c2ccc(Cl)cc2)CC1)c1ccc(Br)cc1	48%	41%	4	82% (active)	inactive	inactive	inactive	inactive
Cc1ccc(F)cc1S(=O)(=O)Nc1cccc(CCN2CCC(N3CCCCC3)CC2)c1	9%	15%	5	96% (active)	inactive	inactive	inactive	inactive
Nc1ncc(-c2ccsc2)c2ccc(-c3cnc[nH]3)cc12	70% (active)	31%	-7	100% (active)	inactive	inactive	inactive	inactive
CC(C)(CNC(=O)C1CCN(CC2CCCCC2)CC1)c1nc(-c2ccc(Cl)c(O)c2)c(-c2ccncc2)[nH]1	31%	-6%	-3	98% (active)	inactive	inactive	inactive	inactive
